# Results filed as inconclusive are left out. Activity calls are given as the source filed them. How the source made its calls, unless noted: active means hit-call score of the fitted dose curve at least 0.9, where 1 is the maximum; inactive means score below 0.9.
# How the values were obtained:
# [1] = CCTE_Padilla_ZF_144hpf_TERATOSCORE: (Legacy) CCTE's 144 Hour Post-fertilization zebrafish Assay Teratoscore, Padilla Lab (AID 2283679);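 on AC50: zebrafish embryos with chorions exposed by immersion from 6-8 hpf to 5 dpf with daily renewal; teratogenicity score from eye scoring of death hatching and malformations at 144 hpf; higher score means more developmental defects relative to DMSO baseline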
# In short: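 Larvae scored by eye at 144 hpf for death, hatching and malformations after a day in clean Hanks'. Before that, daily-renewed exposure at 80 uM (0.4% DMSO, 26C) from roughly 6-8 hpf through 5 dpf, 4 embryos per chemical.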
# [2] = Tanguay_ZF_120hpf_ActivityScore_legacy: (Legacy) Oregon State University Tanguay Lab 120 Hour Post-fertilization zebrafish Assay Score for Activity (AID 2283742; active means hit-call score of the fitted dose curve at least 0.9, where 1 is the maximum;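 on AC50: dechorionated Tropical 5D wild-type zebrafish embryos held singly per well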)
# In short: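 Dechorionated 5D embryos, one per well, static exposure 6–120 hpf, 28C, sealed and dark; final DMSO 0.64% (vol/vol). Brightfield binary scoring of mortality plus 18 endpoints; gain-of-signal fit versus DMSO baseline.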
# [3] = STM_H9_OrnithineISnorm_perc: Stemina devTOX quickPredict H9 human embryonic stem cell (hESC)-based Assay for Ornithine (ORN) Metabolite Biomarker, Normalized (AID 2283712);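 further: ornithine released into spent medium during last day measured by mass spectrometry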
# In short: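 UPLC-HRMS readout: endogenous ornithine EIC area / 13C-ORN internal standard, then % of 0.1% DMSO median. H9 hESCs (pluripotent), 72h exposure, re-dosed with fresh media q24h; last 24-h spent media, deproteinized in 40% acetonitrile.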
# [4] = STM_H9_CystineISnorm_perc: Stemina devTOX quickPredict H9 human embryonic stem cell (hESC)-based Assay for Cystine (CYSS) Metabolite Biomarker, Normalized (AID 2283713)
# In short: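 UPLC-HRMS read-out: endogenous cystine peak area in spent medium, normalized to isotope-labeled internal standard and to median of 0.1% DMSO controls. Pluripotent H9 cells, 72h exposure, daily medium/compound replenishment; medium from last 24h sampled.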
# [5] = STM_H9_OrnCyssISnorm_ratio: Stemina devTOX quickPredict H9 human embryonic stem cell (hESC)-based Assay for Ornithine (ORN):Cystine (CYSS) Ratio (AID 2283714; active means hit-call score of the fitted dose curve at least 0.9, where 1 is the maximum)
# In short: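 UPLC-HRMS of spent media: ORN/CYSS ratio of internal-standard-normalized percentages, DMSO (0.1%) baseline. Pluripotent H9 hESCs, 72h exposure, daily re-dosing with fresh media; last 24h media collected.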
# [6] = CEETOX_H295R_MTT_cell_viability: Viability Assessment in the CeeTox HT-H295R MTT Assay (AID 2283718);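 on AC50: curve fitted both ways so AC50 may mark viability loss or gain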
# In short: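 Human H295R adrenal cells, prestimulated 48 h with 10 uM forskolin, were exposed 48 h to chemicals in 0.1% DMSO. Viability was measured in the same wells by MTT (0.5 mg/ml, 4 h, 37 C), absorbance 570/650 nm, as percent of controls.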
# [7] = ArunA_CellTiter_hNC: Viability Assessment in the ArunA Biomedical's Oris Neural Crest (hNC) Cell Migration Assay (AID 2283752; active means hit-call score of the fitted dose curve at least 0.9, where 1 is the maximum)
# In short: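 hNC cells (H9 ESC-derived), 60,000/well, Matrigel, LIF + bFGF medium; 16 h 37C attachment; 72 h compound in test medium; CellTiter Aqueous One read-out; loss-of-signal vs DMSO baseline.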
# [8] = ArunA_CellTiter_hNP: Viability Assessment in the ArunA Biomedical's Oris Neural Crest (hNC) Cell Migration Assay (AID 2283753; active means hit-call score of the fitted dose curve at least 0.9, where 1 is the maximum)
# In short: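 Viability read with CellTiter 96 Aqueous One after 72 h chemical exposure of human hNP1 neuroprogenitors, which were plated on Matrigel in LIF/bFGF medium 16 h beforehand. Endpoint fitted in positive direction relative to DMSO.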
# [9] = tested on: Thyroperoxidase (TPO), gene 445522; experiment: CCTE_Simmons_GUA_TPO: CCTE's Guaiacol Assay for Thyroperoxidase (TPO) Inhibition, Simmons Lab (AID 2283750; active means hit-call score of the fitted dose curve at least 0.9, where 1 is the maximum)
# Protocol: CCTE_Simmons_GUA_TPO is a biochemical, single-readout assay that uses microsomes from porcine thyroid gland in a tissue-based cell-free assay. Measurements were taken 0.5 hour after chemical dosing in a 384-well plate.CCTE_Simmons_GUA_TPO is the assay component measured from the CCTE_Simmons_GUA_TPO assay. It is designed to make measurements of enzyme activity, a form of enzyme reporter, as detected with absorbance signals by enzyme activity technology. This is an orthogonal assay to CCTE_Simmons_AUR_TPO run for confirmation.Data from the assay component CCTE_Simmons_GUA_TPO was analyzed at the endpoint, CCTE_Simmons_GUA_TPO, in the positive analysis fitting direction relative to DMSO as the negative control and baseline of activity. […]
# The GUA assay has been described previously for both rat and pig thyroid microsomes (Chang and Doerge, 2000; Paul et al., 2013; Tietge et al., 2013). […] Guaiacol (10 ul; 35mM final assay concentration) was then added using a BMG Clariostar plate reader equipped with syringe injectors and incubated with test chemical exposure at 37C for 30s. […] The oxidation of guaiacol was monitored during the linear phase (first 80 seconds of the reaction) at 450nm, and the change in absorbance over this period was recorded for data analysis. […]
compound,measurement,setting,value
CCCCCCCC1CCC(=O)O1 (centres undefined),AC50,[1],8.03 µM (active)
same,AC50,[2],43.7 µM (active)
CCN(CC)C(=S)SSC(=S)N(CC)CC,AC50,[1],0.183 µM (active)
same,AC50,[3],0.32 µM (active)
same,AC50,[4],0.682 µM (active)
same,AC50,[5],0.325 µM (active)
same,outcome,[6],inactive
same,AC50,[2],0.831 µM (active)
same,AC50,[7],8.19 µM (active)
same,AC50,[8],7.2 µM (active)
C[C@@H](Oc1ccc(CNC(=O)c2cccnc2Oc2ccc3c(c2)OCO3)c(F)c1)C(=O)O,outcome,[1],inactive
same,outcome,[6],inactive
same,outcome,[2],inactive
same,outcome,[9],inactive
Nc1ccn([C@@H]2O[C@H](CO)[C@@H](O)[C@@H]2O)c(=O)n1,AC50,[3],0.235 µM (active)
same,AC50,[4],0.142 µM (active)
same,AC50,[5],0.203 µM (active)
same,AC50,[6],1.43 µM (active)
same,outcome,[2],inactive
NC(=O)N1c2ccccc2C=Cc2ccccc21,outcome,[3],inactive
same,AC50,[4],4.32 µM (active)
same,AC50,[5],4.18 µM (active)
same,AC50,[2],0.0251 µM (active)
C=CCc1cc(S(=O)(=O)c2ccc(O)c(CC=C)c2)ccc1O,AC50,[1],60 µM (active)
same,outcome,[6],inactive
same,outcome,[2],inactive
c1ccc(C(O[C@@H]2CCCN(CCc3ccc4c(c3)OCO4)C2)c2ccccc2)cc1,AC50,[1],2.1 µM (active)
same,AC50,[2],36.3 µM (active)
OC(Cn1cncn1)(Cn1cncn1)c1ccc(F)cc1F,outcome,[3],inactive
same,outcome,[4],inactive
same,outcome,[5],inactive
same,outcome,[2],inactive
O=S1(=O)CCCO1,outcome,[3],inactive
same,AC50,[4],83 µM (active)
same,AC50,[5],78.2 µM (active)
same,outcome,[2],inactive
CCc1ccc(O)c(C(C)(C)C)c1,AC50,[1],25.1 µM (active)
same,outcome,[2],inactive
OC(CCl)CCl,outcome,[2],inactive
Cn1c(=O)c2[nH]cnc2n(C)c1=O,outcome,[3],inactive
same,outcome,[4],inactive
same,outcome,[2],inactive
CCOc1ccc2[nH]cc(C(=O)NCc3ccccc3)c(=O)c2n1,outcome,[6],inactive
CCOC(N)=O,outcome,[2],inactive

# From PubChem BioAssay (EPA / NIEHS)
